# Sm TGR inh: S. mansoni TGR enzyme inhibition; Potency, µM (highest dose often 114 µM), most hits filed as inhibitors; Q962Y6; 360,000 tested, 3% active; purified TGR, DTNB reduction, TNB absorbance 405 nm; note: nearly all actives have a fitted effect of over 60% in size
#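 TGR 20 nM + NADPH 100 uM (dispensed conc.), cpd preinc 15 min RT; start with NADPH (500 uM addition) then DTNB (15 mM addition). Kinetic TNB absorbance, 405 nm filter. Four-parameter Hill fit across titration.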
# Pf growth 48h: inhibits P. falciparum growth in the first generation, 48 h; Potency, µM (titrated, usually from 28.7 µM), usual class: inhibitors; P. falciparum luciferase growth in erythrocytes, 48 h; 310,000 tested, 5.9% active
#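 Parasite viability was followed by luminescence of a genomically integrated firefly luciferase. Cultures held 0.1% parasitemia at 2% hematocrit (final), incubated under 5% CO2 at 37 C.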
# SARS PLP yeast: blocks SARS-CoV papain-like protease in a yeast assay; S. cerevisiae expressing SARS-CoV PLpro, growth rescue; Potency, µM (doses to about 32.9 µM), actives largely listed as activators; 330,000 tested, 0.19% active; calls by dose curve; note: nearly all actives have a fitted effect of over 55% in size
# Pf growth 96h: inhibits malaria parasite growth, 96 h; P. falciparum luciferase reporter growth, 96 h; Potency, µM (series often up to 28.7 µM), actives largely listed as inhibitors; 320,000 tested, 6.9% active
#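 Luminescence readout: decreased luciferase signal marks inhibited growth of reporter-expressing P. falciparum in infected red cells (2% hematocrit, 0.05% parasitemia final), exposed to compound two generations (96 h, 37 C, 5% CO2).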
# A number is an active result; n = inactive; u = inconclusive; x = not tested or not shown; [ ] = another dose, or the depositor's remark. In the library only some 12% were active in any assay of this set; here they are far more common. Unless noted, calls come from the whole dose curve; as a rule, active = well fitted curve in the direction sought with a large enough effect; inconclusive = small, poorly fitted or top-dose-only effect, or another doubt; inactive = no such curve, though single readings can be large; an effect the other way counts as inactive or inconclusive.
SMILES,Sm TGR inh,Pf growth 48h,SARS PLP yeast,Pf growth 96h
COc1ccc(-c2noc(N3CCC(C(=O)N(C)c4ccccc4)CC3)n2)cc1,n,u,n,n
COc1ccc2c(c1)c(C(O)CN1CCN(Cc3ccc4c(c3)OCO4)CC1)c(C)n2C (stereo unspecified),25.1µM,u,n,u
Cc1ccc(Cl)cc1N1CCN(C(=O)c2cnn(C)c2C2CCN(C(=O)OC(C)(C)C)CC2)CC1,n,x,x,x
O=C(Nc1ccc(OC(F)F)cc1)c1ncc(Cl)c(Cl)c1Cl,n,n,n,n
CCOC(=O)c1cc(-c2ccc(N3CCOCC3)cc2)nn1-c1ccc(F)cc1F,n,12µM,n,12µM
O=C(NCCO)c1cc2c([nH]c3ccccc32)c(-c2ccccc2)n1,n,n,n,n
C[C@]12CC[C@H]3[C@@H](CCC4=CC(=O)CC[C@@]43C)[C@@H]1CC[C@@H]2C(=O)CO,n,11.7µM,n,9.28µM
O=[N+]([O-])c1ccccc1S(=O)(=O)Nc1ccc(-c2ccc3nncn3n2)cc1,n,n,n,n
COc1cc(OC)c2c(-c3ccccc3)cc(=O)oc2c1C(CC(=O)N1CCOCC1)c1ccc(N(C)C)cc1 (stereo unspecified),u,7.38µM,n,u
O=C(C1CCCN(S(=O)(=O)c2ccc(F)cc2)C1)N1CCCCCC1 (stereo unspecified),n,n,n,n
O=C(C1=C(O)C(=O)N(c2ncccn2)C1c1ccc(Cl)c(Cl)c1)c1ccco1 (stereo unspecified),u,n,n,n
O=C(CCl)NCCCCCCCCCNC(=O)CCl,u,1.9µM,u,1.5µM
CCc1cc2c(=O)c(-c3ccc4c(c3)OCCO4)coc2c(CN2CCCCC2C)c1O (stereo unspecified),n,2.08µM,n,n
O=C(CCC(=O)N1CCOc2ccc(Cl)cc21)NCCCN1CCN(Cc2ccccc2)CC1,n,u,n,n
CCc1cc2c(=O)c(-c3nc4ccccc4[nH]3)coc2c(CN2CCCCC2)c1O,n,n,n,n
COCCNC(=O)CSc1nc(-c2ccccc2C)nc2c1c(=O)n(C)c(=O)n2C,n,x,x,x
CC(=O)Oc1ccc(N(C(C)=O)S(=O)(=O)c2ccc3ccccc3c2)cc1,n,n,n,n
Cn1c(-c2ccc(=O)[nH]c2)nc2ccccc21,n,u,n,u
Nc1ccccc1C(O)(Cc1ccccc1)c1ccccc1 (stereo unspecified),n,x,n,u
COC(=O)C1=C(C)NC(=O)/C1=C\c1cc(C)n(-c2ccccc2)c1C,28µM,n,n,u
CC1CCc2ccccc2N1C(=N)N(C)C (stereo unspecified),n,n,n,n
COc1cccc(NC(=O)CN(C)C(=O)c2ccccc2OCC(=O)Nc2cccc(C(F)(F)F)c2)c1,n,n,n,n
CC1c2[nH]c3ccccc3c2C[C@H]2C(=O)N(CCCN(C)C)CC(=O)N12 (stereo partly specified),n,n,n,n
C=C(C)C(O)Cc1c(OC)ccc(C(=O)/C=C/c2ccc(O)cc2)c1O (stereo unspecified),x,x,n,x
CCc1ccc(N2C(=O)CN(Cc3ccc(OC)c(OC)c3)C2=S)cc1,n,u,n,n
SMILES,Sm TGR inh,Pf growth 48h,SARS PLP yeast,Pf growth 96h
COC(=O)c1cccc(C#CC(NP(=O)(c2ccccc2)c2ccccc2)c2ccccc2)c1 (stereo unspecified),11.2µM,u,n,n
Cc1cc(N)n(-c2ncnc3scc(-c4ccc(Cl)cc4)c23)n1,n,u,n,u
Cc1cc(NC(=O)c2ccc3c(c2)C(=O)N(CCC(C)C)C3=O)no1,n,n,x,n
CNc1nc(N/N=C/c2ccc([N+](=O)[O-])cc2)nc(Nc2ccccc2)n1,n,3.29µM,n,u
O=C(NCc1ccco1)C(c1ccccc1)N(Cc1ccccc1)C(=O)Cn1nnc2ccccc21 (stereo unspecified),n,n,n,9.3µM
CCOC(=O)c1oc2ccc(S(=O)(=O)N3CCC(C)CC3)cc2c1C,n,u,n,u
CCC1(C)NC(C(=O)O)Cc2c1[nH]c1ccccc21 (stereo unspecified),35µM,n,n,n
Cc1c(S(=O)(=O)NC2CCCCC2)c(=O)n(C)c(=O)n1C,n,n,n,n
CN(C)S(=O)(=O)c1cccc2c1C(=O)c1ccccc1C2=O,25µM,12µM,n,10µM
COc1cccc(CN2CCNC(=O)C2CC(=O)NCc2cc(C(C)C)no2)c1 (stereo unspecified),u,n,n,n
COc1ccc(CNC(=O)CN(Cc2ccco2)C(=O)CNS(=O)(=O)c2ccc(F)cc2)cc1,n,n,n,n
COc1cc(C(=O)OCC(=O)NCc2ccco2)cc(OC)c1OC,44.7µM,n,n,n
CCOC(=O)C1=C(C)NC(C)=C(C(=O)OC)C1c1ccco1 (stereo unspecified),n,u,n,13.1µM
CCC(C)NC(=O)c1cc(CC(C)C)on1 (stereo unspecified),n,n,n,11.7µM
COc1cc(C(=O)Nc2nc(-c3cccs3)cs2)cc(OC)c1OC,n,12µM,n,n[5.75 µM]
CCOC(=O)c1c(C)[nH]c(C(=O)OC)c1CCC(=O)OC,n,n,n,n
CCCN(CC(=O)Nc1ccccc1C)C(=O)C1CCN(S(=O)(=O)c2cccc(C(F)(F)F)c2)CC1,n,n,n,u
COc1ccc2[nH]c(C)c(C(=O)CN3CCc4cc(OC)c(OC)cc4C3)c2c1,n,u,n,n
CCC(C)[C@@H](NC(=O)OC(C)(C)C)c1nnc(S(=O)(=O)Cc2cccc(C)c2)o1 (stereo partly specified),2µM,n,n,n
Clc1ccc(CNc2nc(CN3CCOCC3)nc3scc(-c4ccccc4)c23)cc1,n,u,n,3.7µM
O=C(N/N=C/c1ccco1)c1ccncc1,n,n,n,n
CCOc1cccc(-c2nnc3sc(C4CCCCC4)nn23)c1,n,9.28µM,n,10.4µM
COc1ccc([C@H]2C(C(=O)O)=C[C@@H](C(C)(C)C)N2S(=O)(=O)c2ccc(C)cc2)cc1OC,x,x,n,x
Cc1ccc(CNC(=O)c2cccc(Nc3nc4ccccc4n4nnnc34)c2)cc1,n,x,x,x
O=C(NCc1ccco1)C(c1ccccc1)N(CC1CCCO1)C(=O)Cn1nnc2ccccc21 (stereo unspecified),n,u,n,n
SMILES,Sm TGR inh,Pf growth 48h,SARS PLP yeast,Pf growth 96h
Cc1ccc(S(=O)(=O)Nc2cc(C(F)(F)F)ccc2N2CCOCC2)cc1,n,u,n,13.1µM
CC1CCCCC1NC(=O)c1cncc(Br)c1 (stereo unspecified),n[11.4 µM],x,n,n
CC1CN(S(=O)(=O)c2cccc(-c3cn4cccnc4n3)c2)CC(C)O1 (stereo unspecified),n,7.38µM,n,n
CC(=O)c1cn(CC(=O)Nc2ccccc2Cl)c2ccccc12,n,n,n,n
O=C(CN1C(=O)NC2(CCCCCC2)C1=O)c1ccc2c(c1)OCCO2,n,n,n,8.3µM
CN(C)C(=O)Oc1cccc2c(OC(=O)N(C)C)cccc12,n,n,n,x
COc1ccc(-n2c(C)cc(/C=C3/SC(=S)N(C)C3=O)c2C)cc1,n,n,n,0.33µM
